Measurements: the supplement of paper PMC9262897, “Low-cost anti-mycobacterial drug discovery using engineered E. coli” (Nature Communications, 2022)
Structures can show the parent of a compound that is named as a salt. ± gives the standard deviation of the averaged measurements.

Tests used:
Assay in all cases: growth (OD600 after 10 h); higher = more growth (less inhibition)
[1] = system: E. coli TESEC Alr+ wild-type control; settings: compound 0.1 mM; raw OD600 reference: median of DMSO wells 0.241, cell-free background 0.041
Experimental: (§1)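 TESEC Mtb Alr E. coli, or the Alr+ wild-type control, in 384-well plates with Prestwick library compounds at 0.1 mM and 1% DMSO, across arabinose induction levels of 1E3 to 1E7 nM. Growth is read as OD600 after 10 h at 37 °C in triplicate biological replicates.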

[2] = system: E. coli TESEC Mtb Alr; settings: compound 0.1 mM
Experimental: as §1

[3] = system: E. coli TESEC Mtb Asd; settings: compound 0.1 mM
Experimental: (§2)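 TESEC E. coli strains in which the native enzyme is deleted and replaced by arabinose-inducible Mtb Asd, DapB, CysH or TrpD, each grown in its selective medium. Strains were screened against the Prestwick library at 0.1 mM and 1% DMSO in 384-well format at low and high arabinose induction. Growth is read as OD600 after 10 h in triplicate.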

[4] = system: E. coli TESEC Mtb DapB; settings: compound 0.1 mM
Experimental: as §2

[5] = system: E. coli TESEC Alr+ wild-type control; settings: compound 0.1 mM; raw OD600 reference: median of DMSO wells 0.49, cell-free background 0.052
Experimental: (§3)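 TESEC Mtb Alr E. coli (ΔaraC ΔtolC ΔentC Δalr ΔdadX, arabinose-inducible Mtb Alr) or the Alr+ wild-type control strain, grown in defined M9-fructose medium without D-alanine in 96-well plates with Prestwick library compounds at 0.1 mM and 1% DMSO. Low Alr induction is 0.1 µM arabinose and high induction is 10 mM arabinose.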

[6] = system: E. coli TESEC Mtb Alr; settings: compound 0.1 mM; remark: listed apart in the source
Experimental: as §3

[7] = arabinose 1000 nM, raw OD600 reference: median of DMSO wells 0.294, cell-free background 0.041
[8] = arabinose 10000 nM, raw OD600 reference: median of DMSO wells 0.264, cell-free background 0.041
[9] = arabinose 100000 nM, raw OD600 reference: median of DMSO wells 0.201, cell-free background 0.041
[10] = arabinose 1000000 nM, raw OD600 reference: median of DMSO wells 0.193, cell-free background 0.041
[11] = arabinose 10000000 nM, raw OD600 reference: median of DMSO wells 0.146, cell-free background 0.041
[12] = arabinose induction (level): High, raw OD600 reference: median of DMSO wells 0.331, cell-free background 0.041
[13] = arabinose induction (level): Low, raw OD600 reference: median of DMSO wells 0.417, cell-free background 0.041
[14] = arabinose induction (level): High, raw OD600 reference: median of DMSO wells […], cell-free background 0.041
[15] = arabinose induction (level): Low, raw OD600 reference: median of DMSO wells 0.227, cell-free background 0.041
[16] = arabinose 100 nM, raw OD600 reference: median of DMSO wells 0.413, cell-free background 0.052
[17] = arabinose 10000000 nM, raw OD600 reference: median of DMSO wells […], cell-free background 0.052

SMILES | growth [1] | growth [2, 7] | growth [2, 8] | growth [2, 9] | growth [2, 10] | growth [2, 11] | growth [3, 12] | growth [3, 13] | growth [4, 14] | growth [4, 15] | growth [5] | growth [6, 16] | growth [6, 17]
CN1C(=O)OC(C)(C)C1=O [Trimethadione] | 0.242 ± 0.0071 | 0.283 ± 0.0076 | 0.269 ± 0.012 | 0.202 ± 0.014 | 0.185 ± 0.0082 | 0.1382 ± 0.00081 | 0.297 ± 0.098 | 0.409 ± 0.037 | 0.193 ± 0.0086 | 0.229 ± 0.042 | 0.553 ± 0.073 | 0.423 ± 0.011 | 0.344 ± 0.02
Cn1c(NCCN(CCO)CCCc2ccc([N+](=O)[O-])cc2)cc(=O)n(C)c1=O [Nifekalant] | 0.241 ± 0.011 | 0.301 ± 0.0034 | 0.248 ± 0.003 | 0.168 ± 0.0095 | 0.144 ± 0.0052 | 0.145 ± 0.002 | 0.179 ± 0.017 | 0.428 ± 0.057 | 0.2 ± 0.033 | 0.258 ± 0.013 | 0.534 ± 0.067 | 0.4 ± 0.015 | 0.298 ± 0.02
OCCOCCN1CCN(C2=Nc3ccccc3Sc3ccccc32)CC1 [Quetiapine hemifumarate] | 0.158 ± 0.01 | 0.25 ± 0.0048 | 0.255 ± 0.0044 | 0.203 ± 0.026 | 0.121 ± 0.0057 | 0.151 ± 0.0081 | 0.162 ± 0.024 | 0.361 ± 0.016 | 0.174 ± 0.013 | 0.187 ± 0.021 | 0.486 ± 0.019 | 0.396 ± 0.0062 | 0.289 ± 0.0089
CO/N=C(\C(=O)N[C@@H]1C(=O)N2C(C(=O)O)=C(COC(C)=O)CS[C@H]12)c1csc(N)n1 [Cefotaxime sodium salt] | 0.0395 ± 0.00046 | 0.0388 ± 0.0013 | 0.0398 ± 0.00026 | 0.0388 ± 0.0013 | 0.04017 ± 0.00038 | 0.04007 ± 0.0004 | 0.0625 ± 0.0074 | 0.0606 ± 0.002 | 0.0632 ± 0.014 | 0.0489 ± 0.0033 | 0.0462 ± 0.0019 | 0.0466 ± 0.0015 | 0.0529 ± 0.0023
Cc1c(-c2ccccc2)oc2c(C(=O)OCCN3CCCCC3)cccc2c1=O [Flavoxate hydrochloride] | 0.139 ± 0.0069 | 0.171 ± 0.0084 | 0.248 ± 0.0097 | 0.145 ± 0.0026 | 0.105 ± 0.0025 | 0.139 ± 0.0023 | 0.217 ± 0.06 | 0.381 ± 0.04 | 0.168 ± 0.011 | 0.234 ± 0.12 | 0.414 ± 0.023 | 0.398 ± 0.015 | 0.262 ± 0.019
COC(=O)C1=C(C)NC(C)=C(C(=O)OC2CCCN(Cc3ccccc3)C2)C1c1cccc([N+](=O)[O-])c1 (stereo not drawn) [Benidipine hydrochloride] | 0.184 ± 0.005 | 0.148 ± 0.005 | 0.177 ± 0.012 | 0.168 ± 0.011 | 0.107 ± 0.0056 | 0.119 ± 0.024 | 0.162 ± 0.0021 | 0.157 ± 0.0085 | 0.17 ± 0.022 | 0.192 ± 0.016 | 0.295 ± 0.015 | 0.353 ± 0.018 | 0.122 ± 0.028
Nc1nc(=O)n([C@@H]2CS[C@H](CO)O2)cc1F [(-)-Emtricitabine] | 0.238 ± 0.0098 | 0.285 ± 0.0065 | 0.248 ± 0.0044 | 0.254 ± 0.061 | 0.172 ± 0.0027 | 0.147 ± 0.005 | 0.291 ± 0.092 | 0.419 ± 0.09 | 0.192 ± 0.024 | 0.218 ± 0.011 | 0.572 ± 0.0088 | 0.412 ± 0.0087 | 0.337 ± 0.012
c1ccc(CC2=NCCN2)cc1 [Tolazoline hydrochloride] | 0.2459 ± 0.0022 | 0.301 ± 0.018 | 0.253 ± 0.0071 | 0.191 ± 0.0077 | 0.172 ± 0.0039 | 0.149 ± 0.0054 | 0.264 ± 0.08 | 0.435 ± 0.036 | 0.191 ± 0.017 | 0.256 ± 0.052 | 0.493 ± 0.064 | 0.413 ± 0.007 | 0.364 ± 0.012
CN1CCN(CCCN2c3ccccc3Sc3ccc(Cl)cc32)CC1 [Prochlorperazine dimaleate] | 0.04087 ± 0.00015 | 0.041 ± 0.00045 | 0.03943 ± 0.00025 | 0.0418 ± 0.00082 | 0.0404 ± 0.0023 | 0.0433 ± 0.00072 | 0.059 ± 0.0069 | 0.166 ± 0.025 | 0.156 ± 0.021 | 0.139 ± 0.0076 | 0.04753 ± 0.00025 | 0.287 ± 0.21 | 0.0531 ± 0.0013
OCCN1CCN(CC/C=C2/c3ccccc3Sc3ccc(Cl)cc32)CC1 [Zuclopenthixol dihydrochloride] | 0.0505 ± 0.0052 | 0.257 ± 0.0079 | 0.176 ± 0.005 | 0.1981 ± 0.0017 | 0.0779 ± 0.0011 | 0.14 ± 0.0078 | 0.205 ± 0.043 | 0.215 ± 0.011 | 0.179 ± 0.029 | 0.186 ± 0.038 | 0.049 ± 0.0005 | 0.156 ± 0.19 | 0.0523 ± 0.0015
C[C@H](O)C(=O)Nc1c(I)c(C(=O)NC(CO)CO)c(I)c(C(=O)NC(CO)CO)c1I [Iopamidol] | 0.261 ± 0.011 | 0.323 ± 0.014 | 0.287 ± 0.012 | 0.217 ± 0.0049 | 0.195 ± 0.0084 | 0.166 ± 0.0031 | 0.443 ± 0.035 | 0.396 ± 0.035 | 0.221 ± 0.0036 | 0.249 ± 0.028 | 0.465 ± 0.036 | 0.397 ± 0.022 | 0.338 ± 0.011
CNCCC(Oc1ccccc1OC)c1ccccc1 (stereo not drawn) [Nisoxetine hydrochloride] | 0.206 ± 0.015 | 0.258 ± 0.011 | 0.2337 ± 0.0022 | 0.173 ± 0.004 | 0.153 ± 0.0049 | 0.139 ± 0.0023 | 0.247 ± 0.049 | 0.405 ± 0.026 | 0.149 ± 0.031 | 0.2 ± 0.018 | 0.566 ± 0.12 | 0.4 ± 0.011 | 0.346 ± 0.018
Nc1ccccc1S(N)(=O)=O [2-Aminobenzenesulfonamide] | 0.239 ± 0.0094 | 0.296 ± 0.019 | 0.255 ± 0.0044 | 0.198 ± 0.0049 | 0.187 ± 0.0032 | 0.137 ± 0.004 | 0.399 ± 0.029 | 0.49 ± 0.028 | 0.2 ± 0.019 | 0.202 ± 0.019 | 0.566 ± 0.029 | 0.416 ± 0.013 | 0.343 ± 0.0096
CCN(CC)CCOC(=O)C(c1ccccc1)c1ccccc1 [Adiphenine hydrochloride] | 0.222 ± 0.0088 | 0.309 ± 0.033 | 0.252 ± 0.004 | 0.168 ± 0.0062 | 0.14 ± 0.0034 | 0.142 ± 0.0034 | 0.197 ± 0.033 | 0.382 ± 0.069 | 0.165 ± 0.0095 | 0.223 ± 0.046 | 0.494 ± 0.04 | 0.414 ± 0.0051 | 0.313 ± 0.051
Nc1ccc(S(=O)(=O)Nc2ccccn2)cc1 [Sulfapyridine] | 0.239 ± 0.0046 | 0.295 ± 0.018 | 0.261 ± 0.0053 | 0.219 ± 0.0099 | 0.174 ± 0.0063 | 0.141 ± 0.0049 | 0.354 ± 0.035 | 0.412 ± 0.015 | 0.188 ± 0.02 | 0.215 ± 0.041 | 0.449 ± 0.0039 | 0.405 ± 0.013 | 0.325 ± 0.0082
CCCCNc1cc(C(=O)O)cc(S(N)(=O)=O)c1Oc1ccccc1 [Bumetanide] | 0.234 ± 0.0058 | 0.261 ± 0.021 | 0.251 ± 0.0081 | 0.167 ± 0.018 | 0.159 ± 0.0062 | 0.138 ± 0.0095 | 0.226 ± 0.01 | 0.449 ± 0.062 | 0.209 ± 0.027 | 0.215 ± 0.038 | 0.492 ± 0.048 | 0.426 ± 0.0046 | 0.333 ± 0.02
